This is a sample that favours compounds with a hit; in the whole collection about 10% have one here.
Six1-Eya2 blk = qHTS Assay for Inhibitors of the Six1/Eya2 Interaction. Homeobox protein SIX1 (Homo sapiens) + Protein phosphatase EYA2 (Homo sapiens), …. AlphaScreen GST-Six1/His-Eya2 binding, biochemical; active compounds read low. activity change, % (concentration not given with the values). 360,000 tested, 0.56% active; in the data active means activity change below about -65%; inconclusive means mostly about -30% to -63%; further: on the % scale 0 is the no-effect control and ±100 the full control effect
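Six1/Eya2 binding was read as AlphaScreen signal after compounds were pinned into GST-Six1 plus His-tagged Eya2 (5X stock 250/500 nM) in pH 8.0 Tris/NaCl/TCEP buffer, beads added, then incubated 1 h, 37 C, dark.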
JMJD2A Tudor = qHTS Assay for Inhibitors of JMJD2A-Tudor Domain | Lysine-specific demethylase 4A (Homo sapiens), O75164 | 390,000 tested, 4.4% active | AlphaScreen JMJD2A-Tudor / H3K4me3 peptide binding | Potency, µM (top dose mostly 114 µM), for inactives: top-dose activity change, negative = inhibition, hits mostly inhibitors | AID 504339, 2011; further: potency means the concentration at half of the fitted maximal effect; on the % scale 0 is the no-effect control and ±100 the full control effect; nearly all actives have a fitted effect of over 50% in size
G9a inh = qHTS Assay for Inhibitors of Histone Lysine Methyltransferase G9a | Histone-lysine N-methyltransferase EHMT2 (Homo sapiens), Q96KQ7 | G9a H3K9 monomethylation, AlphaScreen, 2 h | Potency, µM (titrated, usually from 102 µM), for the others: at the highest dose activity, negative = inhibition, usual class: inhibitors | 350,000 tested, 8.8% active | AID 504332, 2011; further: potency means the concentration at half of the fitted maximal effect; on the % scale 0 is the no-effect control and ±100 the full control effect; nearly all actives have a fitted effect of over 75% in size
Target sequence (Q96KQ7 913-1193 limits assumed): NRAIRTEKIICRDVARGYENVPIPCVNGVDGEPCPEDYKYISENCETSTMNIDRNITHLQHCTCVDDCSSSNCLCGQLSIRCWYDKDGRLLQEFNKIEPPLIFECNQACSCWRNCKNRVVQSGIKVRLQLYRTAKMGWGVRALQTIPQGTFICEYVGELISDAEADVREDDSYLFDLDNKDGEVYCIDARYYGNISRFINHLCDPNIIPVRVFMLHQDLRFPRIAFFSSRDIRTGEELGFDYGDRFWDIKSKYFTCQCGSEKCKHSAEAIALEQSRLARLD
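Step 1: enzyme (final 20 nM) with compound, 15 min RT. Step 2: substrate peptide 500 nM and SAM 20 uM, 2 h RT. Step 3: anti-H3K9me1 antibody and AlphaScreen beads, 10 min, then plate read.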
CtBP-E1A inh = qHTS Assay for Inhibitors of the CtBP/E1A Interaction | CtBP / adenovirus E1A interaction (AlphaScreen) | AlphaScreen GST-E1A/His-CtBP binding, 1536-well; active compounds read low | activity change, % (concentration not given with the values) | 340,000 tested, 0.49% active | AID 651724, 2012; in the data active means activity change below about -65%; inconclusive means mostly about -30% to -63%; further: on the % scale 0 is the no-effect control and ±100 the full control effect
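GST-E1A and His-tagged CtBP (125 nM each as 5X stock) were preincubated with pin-transferred compound for 2 h at 37 °C in the dark, then glutathione donor and nickel acceptor beads were added for 1 h before AlphaScreen reading.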
HP1b chromo inh = HTS for Inhibitors of HP1-beta Chromodomain Interactions with Methylated Histone Tails; 390,000 tested, 0.56% active; AID 540317, 2011; AlphaScreen HP1-beta / biotin-H3K9me3 peptide binding; Potency, µM (series often up to 114 µM), for the others: at the top dose activity change, negative = inhibition, usual class: inhibitors; Chromobox protein homolog 1 (Homo sapiens), P83916; further: potency means the concentration at half of the fitted maximal effect; nearly all actives have a fitted effect of over 70% in size
Target sequence (P83916 whole entry, looked up): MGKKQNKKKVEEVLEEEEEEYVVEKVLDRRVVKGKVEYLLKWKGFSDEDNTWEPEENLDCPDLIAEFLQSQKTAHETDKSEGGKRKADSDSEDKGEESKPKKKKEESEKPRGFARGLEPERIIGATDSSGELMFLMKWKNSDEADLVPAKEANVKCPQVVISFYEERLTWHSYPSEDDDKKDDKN
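AlphaScreen: HP1-beta (50 nM) preformed 30 min with biotin-H3(1-18)K9me3 peptide (50 nM) in PBS pH 7.4, 0.01% Tween-20. Compound added for 30 min at RT, then streptavidin donor/nickel chelate acceptor beads (10 ug/mL) for 30 min.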
BAZ2B inh = qHTS Assay for Inhibitors of BAZ2B; 360,000 tested, 4.4% active; Potency, µM (titrated, usually from 114 µM), inactives show at the highest dose activity change, negative = inhibition, actives largely listed as inhibitors; AlphaScreen BAZ2B-H3K14Ac peptide displacement; Bromodomain adjacent to zinc finger domain protein 2B (Homo sapiens), Q9UIF8; further: potency means the concentration at half of the fitted maximal effect; on the % scale 0 is the no-effect control and ±100 the full control effect; nearly all actives have a fitted effect of over 60% in size
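AlphaScreen displacement: compounds (up to 110uM) incubated 30 min at room temperature with a preformed 50 nM BAZ2B/50 nM biotinylated H3K14Ac peptide complex in PBS pH 7.4 with Tween-20. Donor and acceptor beads at 10 ug/mL final added, 20 min light-protected before reading.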
ME-1 prolif = qHTS Assay for Compounds Blocking the Interaction Between CBF-beta and RUNX1 for the Treatment of Acute Myeloid Leukemia: ME-1 cellular proliferation; shares compounds with BAZ2B inh; ME-1 cell proliferation, ATP luminescence, 48 h; Potency, µM (doses to about 56.1 µM), without a hit: at the top dose activity change, negative = inhibition, most hits filed as inhibitors; 140 tested, 20% active
* marks the source's active call; other numbers are inactive results; ? = inconclusive; . = no result given; [ ] = dose if it differs, or a comment. Unless noted, the call rests on the fitted dose curve; in most records, active means well fitted curve in the direction sought with a large enough effect; inconclusive means small, poorly fitted or top-dose-only effect, or another doubt; inactive means no such curve, though single readings can be large; an effect the other way counts as inactive or inconclusive.

SMILES	Six1-Eya2 blk	JMJD2A Tudor	G9a inh	CtBP-E1A inh	HP1b chromo inh	BAZ2B inh	ME-1 prolif
Cc1nc([N+](=O)[O-])c(C(=O)OCc2ccc(C#N)cc2)n1C	4	-3%	?	-9	25%	-3%	.
O=C1c2ccccc2C(=O)c2c(Nc3ccc(CCO)cc3)ccc(O)c21	-83*	8.9µM*	3.5µM*	.	8.9µM*	1.8µM*	?
NS(=O)(=O)c1ccc(CCNC(=O)c2cnccn2)cc1	-1	4%	17%	5	31%	-1%	.
Cn1cccc1C(=O)N1CCC2(CCCN(Cc3ccncc3)C2)CC1	.	.	-11%[12.7 µM]	.	.	.	.
CN(C)c1nc(-c2ccccn2)nnc1-c1ccccc1	-92*	4µM*	24%	-96*	48%	0.79µM*	16µM*
O=C(N/N=C/c1ccccn1)c1cc(Br)ccc1O	-24	-27%	-7%	?	43%	2%	.
COc1cccc(N2C(=O)C(CC(=O)Nc3ccc(F)cc3)N(CCC3=CCCCC3)C2=O)c1 (stereo not drawn)	.	-20%	-7%[59 µM]	.	31%	-19%	.
Nc1nc(-c2ccccc2)c(N=Nc2cccnc2)s1	0	-33%	40µM*	0	?	7.9µM*	-5%[25.6 µM]
O=c1cc2c(=O)oc3cc(O)c(O)oc3c2c(O)c1O	-78*	1.4µM*	.	-23	1.6µM*	1.8µM*	-15%
Cc1cc(=O)cc2oc3cc(N)c(-c4c(C)cc(O)cc4O)c(C)c3nc1-2	.	.	.	.	.	.	-13%
O=C(CN1C(=O)N/C(=C\c2cccn2-c2cccc(C(=O)O)c2)C1=O)Nc1ccccc1F	.	-18%	.	.	.	.	.
CCN(CC)C(=O)Cn1cc(C(=O)C(=O)N(CC)C2CCCCC2)c2ccccc21	2	6%	7%	10	20%	0%	.
Cc1ccc2nc(/C(C#N)=C/c3ccccc3C(=O)O)[nH]c2c1	1	-7%	-25%	0	52%	10%	.
COc1cc(O)c2c(c1)oc(=O)c1c3cc(O)c(O)cc3oc21	.	.	.	.	.	.	32µM*
Nc1c(C(=O)NCC2CCCO2)sc2nc3c(c(-c4ccco4)c12)CC/C3=C\c1ccco1 (stereo not drawn)	?	2µM*	8.9µM*	-26	?	8.9µM*	?
O=C(c1cccs1)N1CCC2(O)CCCCC2C1c1ccc(F)cc1 (stereo not drawn)	5	6%	-5%	4	37%	4%	.
Nc1nc(-c2ccc3c(c2)NC(=O)CO3)cs1	-1	?	?	-2	-1%	?	-2%[25.6 µM]
